Reference: ChEMBL document CHEMBL3988442, “University of Dundee, Small-Polar-MMV Screening Library” (2021)
The whole screen tested about 48,000 compounds, of which about 13,000 (27%) showed an effect of 50% or more. Some of the results follow.

Each compound was assayed on Wolbachia pipientis (assay: Anti-Wolbachia Cell-Based Screen). Settings: 5 µM.
Assay type: functional
Parameters: scale not given: in the data most compounds retested in dose-response had high values

Row | SMILES | Percent Effect [%]
1 | CCOC(C)c1nc(CN2CCC(CNC(C)=O)CC2)cs1 (stereo not given) | -3.059
2 | Cc1ccc(CNC(=O)CCN2CCN(c3ccccn3)CC2)n1C | 5.614
3 | COc1cccnc1NC(=O)COc1c(C)cccc1C | -5.049
4 | O=C1COC2(CCN(C(=O)c3ccoc3)CC2)CN1Cc1cccnc1 | 89.17
5 | CCCC1C=CCN1C(=O)c1cc(COc2ccccc2)[nH]n1 (stereo not given) | 130
6 | Cc1nn(C)c(C)c1-c1cnc(CC2CCNCC2)cn1 | 154.2
7 | CCOCCCC(=O)N1CCN(c2cccc(OC)c2)C(C)C1 (stereo not given) | 5.389
8 | O=C(c1cc[nH]n1)N1CC[C@@H]2CN(Cc3cccnc3)S(=O)(=O)[C@@H]2CC1 | -2.568
9 | Clc1ccc(C2(NCc3noc(C4CC4)n3)CCOCC2)cc1 | -0.4021
10 | CC(C)N1CCN2C(=O)N(C3CCCCC3)C[C@H]2C1 | 0.5796
11 | COCC(O)CN(C)c1ccnc2cc(F)ccc12 (stereo not given) | 83.56
12 | CC(=O)N1CCC2(CC1)COCCN2CCN(C)C.O=C(O)C(F)(F)F.O=C(O)C(F)(F)F | 6.129
13 | CCc1nc(C)c(C(C)N(C)CCc2ccccn2)s1 (stereo not given) | 10.86
14 | Cc1oc(CN(C)C(=O)c2ccc(Br)cc2)cc1C(=O)O | 5.692
15 | Cc1cc(O)cc(=O)n1CCCC(=O)Nc1n[nH]c2cc(Br)ccc12 | 109.7
16 | COC(=O)c1ccc(C(=O)NCc2ccc(Br)cc2)cn1 | 0.8592
17 | Cc1cnn(CCNCC(O)COc2ccc(C#N)cc2)c1 (stereo not given) | -2.958
18 | COCC(=O)N1CCN(Cn2nc(C)c(Br)c2C)CC1 | 100.8
19 | COc1ccc2[nH]cc(C3CCN(CCC(N)=O)CC3)c2c1 | -13.9
20 | Cn1cc(C(=O)CC2CCCN2C(=O)c2ccncc2F)cn1 (stereo not given) | 96.19
21 | O=C1CC(c2ccsc2)c2sc(C(=O)O)c(-c3ccccc3)c2N1 (stereo not given) | 15.35
22 | CSCC(=O)N1CCCC1c1noc(C2CC2)n1 (stereo not given) | 7.079
23 | CCc1cc(NC2CCN(Cc3ccccc3F)CC2)n2nccc2n1 | 21.54
24 | CCCS(=O)(=O)N1CCC2(CC1)CC(=O)N(CCCc1ccccc1)C2 | 8.339
25 | Cc1ccccc1C(C)NC(=O)CN1CCN(Cc2cccs2)CC1 (stereo not given) | 6.89
26 | CN(C)C(=O)CN1CC[C@]2(CN(CC3CC3)C[C@H]2c2ccccc2)C1=O.O=C(O)C(F)(F)F | 97.34
27 | Cc1nc2c(c(N3C[C@@H](C)[C@@](C)(O)C3)n1)CCC2 | 13.84
28 | Cn1cccc1-c1cc(C(=O)N2CCCC2c2nccs2)[nH]n1 (stereo not given) | -11.21
29 | COCc1nnc(NC(=O)CN2C(=O)c3ccccc3NC2C(C)C)s1 (stereo not given) | 107.7
30 | CCc1nc(C)c([C@H]2CN(C)C[C@@H]2C(=O)NC(C)(C)c2ccccc2)[nH]1 | -16
